This is part of a sample that, as a whole, favours compounds with a hit. Of some 83,000 tested, about 20% had one in any assay.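 96-well plates, one dose, 48 hours. Percent growth reported; active if below 10.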 Calls of active or inactive are those of the source.
Legend:
Assay in all cases: NCI-60 one-dose screen, 48 h (100 = growth as untreated, 0 = no growth, -100 = all killed)
[1] = system: T-47D breast
[2] = system: BT-549 breast
[3] = system: MDA-MB-435 melanoma
[4] = system: SW-620 colon
[5] = system: MCF7 breast
[6] = system: HCT-116 colon
[7] = system: HCC-2998 colon
[8] = system: KM12 colon
[9] = system: MDA-MB-468 breast

Measured: growth

C#CCCCNCCNc1ccnc2cc(Cl)ccc12
inactive: [1]; 10 µM unless noted 71% | [2]; 10 µM unless noted 66.5% | [3]; 10 µM unless noted 59.7% | [4]; 10 µM unless noted 76.8% | [5]; 10 µM unless noted 52% | [6]; 10 µM unless noted 49.5% | [7]; 10 µM unless noted 62% | [8]; 10 µM unless noted 91.3%

CC/C(=C(\c1ccc(O)cc1)c1ccc(OCCNC)cc1)c1ccccc1
inactive: [1]; 1 µM 59.6% | [1]; 10 µM 44.8% | [2]; 1 µM 91.4% | [2]; 10 µM 74.4% | [3]; 1 µM 104% | [3]; 10 µM 74.5% | [4]; 1 µM 107% | [4]; 10 µM 89.9% | [5]; 1 µM 24.9% | [5]; 10 µM 25.8% | [6]; 1 µM 93.2% | [6]; 10 µM 62.4% | [7]; 1 µM 106% | [7]; 10 µM 56.7% | [8]; 1 µM 101% | [8]; 10 µM 65.9% | [9]; 1 µM 95.6% | [9]; 10 µM 72.4%

c1n[nH]cc1-c1nc2ccc3cn[nH]c3c2c2c1CCCC2
inactive: [1]; 10 µM unless noted 74.7% | [2]; 10 µM unless noted 97.1% | [3]; 10 µM unless noted 94.8% | [4]; 10 µM unless noted 109% | [5]; 10 µM unless noted 78.7% | [6]; 10 µM unless noted 89.5% | [7]; 10 µM unless noted 104% | [8]; 10 µM unless noted 96.4%

CCOC(=O)/C(F)=C/C1CC1C(c1ccccc1)c1ccccc1 (centres undefined)
inactive: [1]; 10 µM unless noted 70.7% | [2]; 10 µM unless noted 117% | [3]; 10 µM unless noted 84.8% | [4]; 10 µM unless noted 75.1% | [5]; 10 µM unless noted 80.7% | [6]; 10 µM unless noted 62% | [7]; 10 µM unless noted 102% | [8]; 10 µM unless noted 83.5%

COc1cccc(/C=C/c2nc3ccccc3c(=O)n2CC(=O)Nc2ccccc2)c1
inactive: [1]; 10 µM unless noted 36.7% | [2]; 10 µM unless noted 43.9% | [3]; 10 µM unless noted 70.6% | [4]; 10 µM unless noted 51.1% | [5]; 10 µM unless noted 41.6% | [6]; 10 µM unless noted 35.7% | [7]; 10 µM unless noted 89.8% | [8]; 10 µM unless noted 94.2%

OC1CCC(Cn2c(C(F)(F)F)cc3c(Cl)ncnc32)CC1 (centres undefined)
inactive: [1]; 10 µM unless noted 82% | [4]; 10 µM unless noted 38.8% | [5]; 10 µM unless noted 91% | [8]; 10 µM unless noted 86.5%
active: [2]; 10 µM unless noted -37.7% | [3]; 10 µM unless noted 8.29% | [6]; 10 µM unless noted 1.57% | [7]; 10 µM unless noted -94%

Cc1ccc(C(=O)Nc2cc(-n3ccnc3C)cc(C(F)(F)F)c2)cc1C#Cc1cnc2cccnn12
active: [1]; 10 µM unless noted 0.344% | [2]; 10 µM unless noted -22.7% | [3]; 10 µM unless noted 3.5% | [5]; 10 µM unless noted 0.633% | [6]; 10 µM unless noted -41.3% | [7]; 10 µM unless noted -48.7% | [8]; 10 µM unless noted 3.67%
inactive: [4]; 10 µM unless noted 12.6%

N#CC1=C(c2cccs2)Nc2c(c(-c3ccccc3)nn2-c2ccccc2)C12C(=O)Nc1ccc(Br)cc12 (centres undefined)
active: [1]; 10 µM unless noted 1.8% | [2]; 10 µM unless noted -68.4% | [3]; 10 µM unless noted -40.1% | [4]; 10 µM unless noted -24.6% | [5]; 10 µM unless noted 7.23% | [6]; 10 µM unless noted -52.8% | [7]; 10 µM unless noted 6.28% | [8]; 10 µM unless noted -12.2%

CC(=O)c1ccc2c(N)c(C(=O)Nc3ccc(C(F)(F)F)cc3)sc2n1
inactive: [1]; 10 µM unless noted 18.1% | [2]; 10 µM unless noted 43.4% | [3]; 10 µM unless noted 48.1% | [4]; 10 µM unless noted 80.1% | [5]; 10 µM unless noted 27.8% | [6]; 10 µM unless noted 31% | [7]; 10 µM unless noted 83.6% | [8]; 10 µM unless noted 56.7%

Clc1ccc2c(NCCNC34CC5CC(CC(C5)C3)C4)ccnc2c1
active: [1]; 10 µM unless noted -47.2% | [2]; 10 µM unless noted -86.5% | [3]; 10 µM unless noted -72.3% | [4]; 10 µM unless noted -47.1% | [5]; 10 µM unless noted -78.7% | [6]; 10 µM unless noted -40.1% | [7]; 10 µM unless noted -89.5% | [8]; 10 µM unless noted -96.8%

Cc1ccc(C2CC(c3ccc(NC(=O)Nc4ccccc4)cc3)=NN2c2ccc(S(C)(=O)=O)cc2)cc1 (centres undefined)
active: [2]; 10 µM unless noted -32.8% | [3]; 10 µM unless noted -7.07% | [4]; 10 µM unless noted -42.6% | [5]; 10 µM unless noted -34.3% | [6]; 10 µM unless noted -36.5% | [7]; 10 µM unless noted -80.7% | [8]; 10 µM unless noted -2.32%
inactive: [1]; 10 µM unless noted 11.9%

CC/C(=C(/c1ccc(O)cc1)c1ccc(OCCN(C)C(=O)COCCOCCNC(=O)Cc2ccc3c(c2)CN([C@@H]2CCC(=O)NC2=O)C3=O)cc1)c1ccccc1
active: [1]; 10 µM 6.14% | [2]; 1 µM -20.3% | [2]; 10 µM -26% | [9]; 1 µM 1.33% | [9]; 10 µM -15.7%
inactive: [1]; 1 µM 19.2% | [3]; 1 µM 107% | [3]; 10 µM 73.6% | [4]; 1 µM 84.2% | [4]; 10 µM 29.6% | [6]; 1 µM 96.4% | [6]; 10 µM 101% | [7]; 1 µM 97.3% | [7]; 10 µM 48.9% | [8]; 1 µM 105% | [8]; 10 µM 50.3%

— PubChem BioAssay (NCI)
